Structures can show the parent of a compound that is named as a salt.

This is an account of results in the supplement of paper PMC10121225.
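Also: immunostained co-cultures imaged by high-content microscopy, Z-score per plate against mean and SD of 0.1% DMSO wells, compounds added on differentiation day 18, analysed day 21.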

The test system of this assay is hN + hpA co-culture (H1 iNGN2 human neurons + human primary astrocytes). Nature of the assay: presynaptic density (SYNAPSIN1 puncta per MAP2 neurite area), Z-score vs DMSO controls; higher = more presynaptic puncta (synapse-promoting). The following applies: 3 µM; 72 h.
As for `CC(CCc1ccccc1)NCC(O)c1ccc(O)c(C(N)=O)c1` (centres undefined) [Labetalol HCl], the “presynaptic density (Z-score)” value was -0.733. As for `CN1CCC(CNc2ccc3ncc(-c4cccc(OC(F)(F)F)c4)n3n2)CC1`, the “presynaptic density (Z-score)” value is -2.44. Under `O=C(Nc1ccccc1)N1CCN(c2nc(-c3ccccc3)ns2)CC1` stands -0.242; under `O=C(Nc1cccc(Cl)c1)c1ccccn1`, 0.851. The result for `CS(=O)(=O)c1cccc(CNc2nc(Nc3ccc4c(c3)CCC(=O)N4)ncc2C(F)(F)F)c1` reads 1.04; that for `O=S(=O)(c1ccccc1)N(CC(F)(F)F)c1ccc(C(O)(C(F)(F)F)C(F)(F)F)cc1`, -0.732. The result for `CCNC(=O)c1noc(-c2cc(C(C)C)c(O)cc2O)c1-c1ccc(CN2CCOCC2)cc1` reads 3.55; that for `CCCC(C)NC(=O)c1ccc(Cl)c(Cl)c1` (centres undefined), -0.211. For the compound `COc1cccc2c1C(=O)c1c(O)c3c(c(O)c1C2=O)C[C@@](O)(C(C)=O)C[C@@H]3O[C@H]1C[C@H](N)[C@H](O)[C@H](C)O1` [Daunorubicin HCl], the “presynaptic density (Z-score)” value came out at 0.0215. The result for `CN1CCN(c2nc(C3=C(c4c[nH]c5ccccc45)C(=O)NC3=O)c3ccccc3n2)CC1` [AEB071 (Sotrastaurin)] reads -0.719; that for `COc1cc(Nc2c(C#N)cnc3cc(OCCCN4CCN(C)CC4)c(OC)cc23)c(Cl)cc1Cl` [Bosutinib (SKI 606)], -1.36. On to `CN(C)CCCCC(=O)Nc1ccc(NC(=S)NC(=O)c2ccc(C(C)(C)C)cc2)cc1` [Tenovin-6], for which the “presynaptic density (Z-score)” value was -0.671. `O=C(CCCCCCC(=O)Nc1ccc([C@H]2O[C@@H](CSc3nc(-c4ccccc4)c(-c4ccccc4)o3)C[C@@H](c3ccc(CO)cc3)O2)cc1)NO` [Tubacin]: the “presynaptic density (Z-score)” value was 0.79. The result for `CC1=C(C(=O)Nc2cc3cn[nH]c3cc2F)C(c2ccc(C(F)(F)F)cc2)CC(=O)N1` (centres undefined) reads 1.88. For `COC1CC2CCC(C)C(O)(O2)C(=O)C(=O)N2CCCCC2C(=O)OC(C(C)CC2CCC(OP(C)(C)=O)C(OC)C2)CC(=O)C(C)C=C(C)C(O)C(OC)C(=O)C(C)CC(C)C=CC=CC=C1C` (centres undefined) [Ridaforolimus (Deforolimus], the “presynaptic density (Z-score)” value was determined as 0.509.

In the case of `CC1COCCN1c1cc(C2(S(C)(=O)=O)CC2)nc(-c2cccc3[nH]ccc23)n1` (centres undefined), the “presynaptic density (Z-score)” value is 0.445. Take `O=C(Nc1ccccc1-c1cn2c(CN3CCNCC3)csc2n1)c1cnc2ccccc2n1`: the “presynaptic density (Z-score)” value was -1.26.

For the compound `C=CCNC1=C2C[C@@H](C)C[C@H](OC)[C@H](O)[C@@H](C)/C=C(\C)[C@H](OC(N)=O)[C@@H](OC)/C=C\C=C(/C)C(=O)NC(=CC1=O)C2=O` [17-AAG (Tanespimycin)], the “presynaptic density (Z-score)” value came out at 0.868. Under `CN(Cc1cnc2nc(N)nc(N)c2n1)c1ccc(C(=O)N[C@@H](CCC(=O)O)C(=O)O)cc1` [Methotrexate] stands -0.494; under `CC(C)c1onc(-c2c(Cl)cccc2Cl)c1COc1ccc(/C=C/c2cccc(C(=O)O)c2)c(Cl)c1`, -0.576. Regarding `Cc1cc([C@@H](C)Nc2ccccc2C(=O)O)c2nc(N3CCOCC3)cc(=O)n2c1`, the “presynaptic density (Z-score)” value was -0.243. Under `C=C1C(=O)OC2C=C(C)CCC=C(C)CCC12` (centres undefined) stands 0.309; under `CCOC(=O)NCCCC(=O)NCCc1ccccc1`, -0.656. Under `CC1(C)CCC(CN2CCN(c3ccc(C(=O)NS(=O)(=O)c4ccc(NCC5CCOCC5)c([N+](=O)[O-])c4)c(Oc4cnc5[nH]ccc5c4)c3)CC2)=C(c2ccc(Cl)cc2)C1` stands -1.11; under `Cc1ccc(S(=O)(=O)NC(=O)NN2CC3CCCC3C2)cc1` (centres undefined), 0.0878. Turning to `COc1cccc(-c2cc(F)ccc2C2Cc3nc(N)nc(C)c3C(=O)N2)n1` (centres undefined), the “presynaptic density (Z-score)” value amounted to 2.18.

Turning to `C[C@]12CC[C@@H]3c4ccc(O)cc4C[C@@H](CCCCCCCCC[S+]([O-])CCCC(F)(F)C(F)(F)F)[C@H]3[C@@H]1CC[C@@H]2O` (some centres undefined) [Fulvestrant], the “presynaptic density (Z-score)” value is -0.41.

For `NC1(c2ccc(-c3nc4ccn5c(=O)[nH]nc5c4cc3-c3ccccc3)cc2)CCC1`, the “presynaptic density (Z-score)” value is -1.01. Under `O=C(Nc1cccc(Cl)c1)Nc1ncc(CCNc2ncnc3ccsc23)s1` [SNS-314 Mesylate] stands -0.232; under `COC(=O)CCSCc1ccc(-c2onc(C)c2NC(=O)OC(C)c2ccccc2Cl)cc1` (centres undefined), -0.843. Under `OC(CNCC(O)C1CCc2cc(F)ccc2O1)C1CCc2cc(F)ccc2O1` (centres undefined) [Nebivolol] stands -0.196.

Regarding `COc1ccc2c(c1)c(C1=C(c3c[nH]c4ccccc34)C(=O)NC1=O)cn2CCCN(C)C`, the “presynaptic density (Z-score)” value was -0.96. Consider `O=c1ncn2nc(Sc3ccc(F)cc3F)ccc2c1-c1c(Cl)cccc1Cl`, for which the “presynaptic density (Z-score)” value came out at 0.626.

In the case of `CCOc1nc2cccc(C(=O)O)c2n1Cc1ccc(-c2ccccc2-c2nnn[nH]2)cc1` [Candesartan], the “presynaptic density (Z-score)” value was 0.323.
